Read-out in assay [1]: C-C motif chemokine 2 (Homo sapiens) (UniProt P13500)
The assay is described as follows: BSK_KF3CT_MCP1: BioMAP Diversity Plus: KF3CT Assay for Monocyte Chemoattractant Protein 1 (MCP1/CCL2) Biomarker Activity (AID 2283073). Conditions: primary human keratinocytes with fibroblasts; actives raise or lower the signal. The gist of the method: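 ELISA readout of MCP-1 after 24 h chemical dosing of a human skin primary co-culture of keratinocytes and foreskin fibroblasts. Activity was fitted in both directions against DMSO.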

Read-out in assay [2]: urokinase plasminogen activator (uPA), PLAU (gene 5328)
Nature of the assay: BSK_KF3CT_uPA: BioMAP Diversity Plus: KF3CT Assay for urokinase plasminogen activator (uPA) Biomarker Activity (AID 2283075). The conditions noted are these: primary human keratinocytes with fibroblasts; actives raise or lower the signal. The method, boiled down: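 Primary human keratinocyte/foreskin fibroblast co-culture exposed to chemical; uPA measured by ELISA at 24 h. Bidirectional fit versus DMSO, with parallel SRB total-protein staining for cytotoxicity.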

Read-out in assay [3]: CD40, CD40 (gene 958)
Nature of the assay: BSK_LPS_CD40: BioMAP Diversity Plus: LPS Assay for CD40 Biomarker Activity (AID 2283076). The conditions noted are these: primary human HUVEC with PBMC; actives raise or lower the signal. The method, boiled down: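 Cells were dosed, incubated 24 h, then assayed for CD40 by ELISA. Gain or loss of signal was analysed relative to DMSO controls. The culture paired human umbilical vein endothelium with peripheral blood mononuclear cells.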

Read-out in assay [4]: E-selectin (Homo sapiens) (UniProt P16581)
The assay is described as follows: BSK_LPS_Eselectin: BioMAP Diversity Plus: LPS Assay for Eselectin Biomarker Activity (AID 2283077). Conditions: primary human HUVEC with PBMC; actives raise or lower the signal. The gist of the method:
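Primary human vascular co-culture (endothelium plus PBMC) was dosed with chemical, then E-selectin quantified by ELISA at 24 h. Endpoint values derive from bidirectional curve fitting relative to DMSO.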

Read-out in assay [5]: Interleukin-8 (IL8), CXCL8 (gene 3576)
Nature of the assay: BSK_LPS_IL8: BioMAP Diversity Plus: LPS Assay for Interleukin-8 (IL8) Biomarker Activity (AID 2283078). Conditions: primary human HUVEC with PBMC; actives raise or lower the signal. The method, boiled down: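 Readout is IL-8 by ELISA, taken 24 h after compounds were added to LPS-stimulated endothelial/PBMC co-cultures. Both increases and decreases relative to DMSO control were scored through bidirectional fitting.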

The nature of assay [6]: BSK_LPS_SRB: Viability Assessment in the BioMAP Diversity Plus: LPS Assay (AID 2283079).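 Further: total protein by sulforhodamine B absorbance as a cytotoxicity measure; measured one day after compound addition.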 Conditions: primary human HUVEC with PBMC. The method, boiled down:
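Readout is SRB absorbance at 560 nm (0.1% stain, TCA-fixed parallel cultures) as a total-protein cytotoxicity measure. Cells: primary human umbilical vein endothelium plus peripheral blood mononuclear cells, 24 h after chemical exposure; DMSO served as baseline.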

Read-out in assay [7]: Interleukin-1 alpha (IL1a), IL1A (gene 3552)
Nature of the assay: BSK_LPS_IL1a: BioMAP Diversity Plus: LPS Assay for Interleukin-1 alpha (IL1a) Biomarker Activity (AID 2283080). The conditions noted are these: primary human HUVEC with PBMC; actives raise or lower the signal. The method, boiled down: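 ELISA read-out of IL-1 alpha from a human primary vascular co-culture (endothelium plus PBMC) under LPS, sampled 24 hours post-dosing. Activity was fitted in both directions relative to DMSO controls.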

Read-out in assay [8]: Monocyte Chemoattractant Protein-1 (MCP1), CCL2 (gene 6347)
Nature of the assay: BSK_LPS_MCP1: BioMAP Diversity Plus: LPS Assay for Monocyte Chemoattractant Protein-1 (MCP1) Biomarker Activity (AID 2283081).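 On AC50: secreted MCP-1 protein quantified by ELISA in culture supernatant.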 The conditions noted are these: primary human HUVEC with PBMC; actives raise or lower the signal. The gist of the method:
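Human endothelial–PBMC co-cultures were dosed with chemical, then LPS-driven MCP-1 levels were quantified by ELISA at 24 h. Activity in either direction was fitted versus DMSO negative control.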

Assay [9] in a line: BSK_LPS_PGE2: BioMAP Diversity Plus: LPS Assay for Prostaglandin E2 (PGE2) Biomarker Activity (AID 2283082). Conditions: primary human HUVEC with PBMC; actives raise or lower the signal. The gist of the method: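 HUVEC plus PBMC co-culture stimulated with LPS; secreted PGE2 quantified by ELISA 24 h after chemical dosing. Activity fitted bidirectionally against DMSO as negative control and baseline; parallel SRB total-protein staining served as cytotoxicity check.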

Read-out in assay [10]: Macrophage colony-stimulating factor (MCSF), CSF1 (gene 1435)
Nature of the assay: BSK_LPS_MCSF: BioMAP Diversity Plus: LPS Assay for Macrophage colony-stimulating factor (MCSF) Biomarker Activity (AID 2283083). Conditions: primary human HUVEC with PBMC; actives raise or lower the signal. The gist of the method:
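ELISA readout of M-CSF after 24 h compound exposure in a human endothelial/PBMC co-culture. Activity, in either direction, is fitted relative to DMSO vehicle.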

Read-out in assay [11]: Tissue Factor, F3 (gene 2152)
Nature of the assay: BSK_LPS_TissueFactor: BioMAP Diversity Plus: LPS Assay for Tissue Factor Biomarker Activity (AID 2283084). Conditions: primary human HUVEC with PBMC; actives raise or lower the signal. The method, boiled down:
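ELISA signal for cell-surface Tissue Factor (CD142) was read 24 h after compound dosing of an LPS-stimulated human endothelial–PBMC primary co-culture. Gain or loss of signal was scored relative to DMSO.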

Read-out in assay [12]: Tumor necrosis factor (Homo sapiens) (UniProt P01375)
The assay is described as follows: BSK_LPS_TNFa: BioMAP Diversity Plus: LPS Assay for Tumour Necrosis Factor alpha (TNFa) Biomarker Activity (AID 2283085). The conditions noted are these: primary human HUVEC with PBMC; actives raise or lower the signal. The method, boiled down: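 Human umbilical vein endothelial cells co-cultured with PBMC were exposed to test chemical and TNFa measured by ELISA 24 h after dosing. Bidirectional curve fitting was done relative to DMSO as negative control and baseline.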

Read-out in assay [13]: Vascular cell adhesion molecule 1 (VCAM1), VCAM1 (gene 7412)
The assay is described as follows: BSK_LPS_VCAM1: BioMAP Diversity Plus: LPS Assay for Vascular cell adhesion molecule 1 (VCAM1) Biomarker Activity (AID 2283086). Conditions: primary human HUVEC with PBMC; actives raise or lower the signal. The method, boiled down: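 Human umbilical vein endothelial cells co-cultured with peripheral blood mononuclear cells under LPS stimulation were exposed to test chemical for 24 h. VCAM-1 levels were then measured by ELISA, with bidirectional curve fitting relative to DMSO as negative control and baseline.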

Read-out in the next assay: CD38, CD38 (gene 952)
Nature of the assay: BSK_SAg_CD38: BioMAP Diversity Plus: SAg Assay for CD38 Biomarker Activity (AID 2283087). The conditions noted are these: primary human HUVEC with PBMC; actives raise or lower the signal. The method, boiled down:
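Fluorescence ELISA of cell-surface CD38 served as the read-out, with either increase or decrease fitted against DMSO controls. Cells were a human umbilical vein endothelium plus PBMC co-culture under SEB/TSST-1 stimulation, measured 24 h after dosing.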

Read-out in assay [14]: CD40, CD40 (gene 958)
The assay is described as follows: BSK_SAg_CD40: BioMAP Diversity Plus: SAg Assay for CD40 Biomarker Activity (AID 2283088). Conditions: primary human HUVEC with PBMC; actives raise or lower the signal. The gist of the method:
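Compounds were dosed onto a human primary endothelial–PBMC co-culture, and after 24 h CD40 was quantified by ELISA using a fluorescence signal. Activity in either direction was fitted relative to DMSO.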

Read-out in the next assay: CD69, CD69 (gene 969)
The assay is described as follows: BSK_SAg_CD69: BioMAP Diversity Plus: SAg Assay for CD69 Biomarker Activity (AID 2283089).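 On AC50: cell surface CD69 protein quantified by ELISA with fluorescence detection.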 The conditions noted are these: primary human HUVEC with PBMC; actives raise or lower the signal. The method, boiled down:
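HUVEC co-cultured with PBMC were dosed with chemical, and CD69 was measured by ELISA with fluorescence read-out 24 h later. Bidirectional curve fitting used DMSO as negative control and activity baseline.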

Read-out in assay [15]: Monocyte Chemoattractant Protein-1 (MCP1), CCL2 (gene 6347)
The assay is described as follows: BSK_SAg_MCP1: BioMAP Diversity Plus: SAg Assay for Monocyte Chemoattractant Protein-1 (MCP1) Biomarker Activity (AID 2283090). Conditions: primary human HUVEC with PBMC; actives raise or lower the signal. The method, boiled down: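 MCP-1 levels in the endothelial–PBMC SAg co-culture were quantified by ELISA at 24 h post-dosing; both increases and decreases versus DMSO scored. Cytotoxicity monitored by SRB total protein in parallel cultures.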

Read-out in assay [16]: E-selectin (Homo sapiens) (UniProt P16581)
Nature of the assay: BSK_SAg_Eselectin: BioMAP Diversity Plus: SAg Assay for Eselectin Biomarker Activity (AID 2283091). The conditions noted are these: primary human HUVEC with PBMC; actives raise or lower the signal. The method, boiled down:
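Co-culture: HUVEC + PBMC. Dose compound; 24 h. ELISA for E-selectin. Bidirectional fit vs DMSO.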

Read-out in assay [17]: Monokine induced gamma interferon (MIG), CXCL9 (gene 4283)
Nature of the assay: BSK_SAg_MIG: BioMAP Diversity Plus: SAg Assay for Monokine induced gamma interferon (MIG) Biomarker Activity (AID 2283092). The conditions noted are these: primary human HUVEC with PBMC; actives raise or lower the signal. The gist of the method: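 HUVEC plus human PBMC co-culture, chemicals dosed and MIG (CXCL9) quantified by ELISA at 24 h. Bidirectional curve fitting against DMSO as negative control and baseline, so both gain and loss of signal count as activity.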

Read-out in assay [18]: Matrix Metallopeptidase 9 (MMP9), MMP9 (gene 4318)
Nature of the assay: BSK_KF3CT_MMP9: BioMAP Diversity Plus: KF3CT Assay for Matrix Metallopeptidase 9 (MMP9) Biomarker Activity (AID 2283074). The conditions noted are these: primary human keratinocytes with fibroblasts; actives raise or lower the signal. The gist of the method:
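Human keratinocyte and foreskin fibroblast co-culture exposed to chemicals for 24 h; MMP9 biomarker measured by ELISA, bidirectional fitting relative to DMSO; cytotoxicity tracked by SRB total protein staining in parallel cultures.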

Active and inactive are the calls of the source. How the source made its calls: active means hit-call score of the fitted dose curve at least 0.9, where 1 is the maximum; inactive means score below 0.9.

Sequence of Tumor necrosis factor (Homo sapiens) (P01375 whole entry, looked up): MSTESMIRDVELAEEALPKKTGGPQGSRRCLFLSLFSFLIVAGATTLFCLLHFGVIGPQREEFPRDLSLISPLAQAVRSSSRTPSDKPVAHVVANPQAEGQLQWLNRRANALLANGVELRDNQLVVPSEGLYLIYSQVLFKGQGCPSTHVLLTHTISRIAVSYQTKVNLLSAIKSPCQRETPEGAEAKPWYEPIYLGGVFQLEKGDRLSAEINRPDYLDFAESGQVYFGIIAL
Sequence of E-selectin (Homo sapiens) (P16581 whole entry, looked up): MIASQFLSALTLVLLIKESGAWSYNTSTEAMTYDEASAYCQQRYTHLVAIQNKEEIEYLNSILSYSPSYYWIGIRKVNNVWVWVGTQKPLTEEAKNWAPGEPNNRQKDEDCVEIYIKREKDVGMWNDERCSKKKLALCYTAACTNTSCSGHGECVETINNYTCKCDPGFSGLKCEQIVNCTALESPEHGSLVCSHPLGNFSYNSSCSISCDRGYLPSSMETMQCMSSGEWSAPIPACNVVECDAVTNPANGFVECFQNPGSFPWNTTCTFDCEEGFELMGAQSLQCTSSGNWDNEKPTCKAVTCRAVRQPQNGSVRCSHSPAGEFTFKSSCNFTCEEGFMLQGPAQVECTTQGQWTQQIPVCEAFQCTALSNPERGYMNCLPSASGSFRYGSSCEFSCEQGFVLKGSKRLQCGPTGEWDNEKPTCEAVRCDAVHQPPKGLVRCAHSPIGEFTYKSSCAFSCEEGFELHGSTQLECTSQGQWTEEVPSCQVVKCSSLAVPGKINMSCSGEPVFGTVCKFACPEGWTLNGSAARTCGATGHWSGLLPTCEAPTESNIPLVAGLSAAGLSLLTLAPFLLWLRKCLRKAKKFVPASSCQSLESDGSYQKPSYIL

As to `CCCCOC(=O)COC(=O)c1ccccc1C(=O)OCCCC`, the outcome is “inactive” in [1]; “inactive” in assay [2]; “inactive” with CD40, CD40 (gene 958) [3]; “inactive” in assay [4]; “inactive” in assay [5]; “inactive” in assay [6]. In addition, the outcome in assay [7], in [8], in assay [9], in assay [10], in assay [11] and in assay [12] was inactive. Also, the outcome was “inactive” in assay [13]; “inactive” in the assay with CD38, CD38 (gene 952); “inactive” with CD40, CD40 (gene 958) [14]; “inactive” in the assay with CD69, CD69 (gene 969); “inactive” in [15]; “inactive” in [16]. In addition, in assay [17], the outcome was inactive.

For the molecule `CCOC(=O)CCN(SN(C)C(=O)Oc1cccc2c1OC(C)(C)C2)C(C)C`, the outcome in assay [1] was “inactive”; in assay [18], “inactive”; in [2] it was “inactive”; with CD40, CD40 (gene 958) [3], “inactive”; in assay [4] it was “inactive”; in assay [5], “inactive”. Moreover, the outcome in [6], in assay [7], in [8], in assay [9], in [10] and in [11] was inactive. In [12], the outcome was inactive. Further, the AC50 in assay [13] was 20 µM (active); with CD38, CD38 (gene 952), 30 µM (active); with CD40, CD40 (gene 958) [14], 29.6 µM (active); with CD69, CD69 (gene 969), 29.3 µM (active); in [15] it was 32 µM (active); in [16], 27.7 µM (active). Also, the half-maximal activity concentration (AC50) in assay [17] was 35.4 µM (active).

Turning to `OC(Cc1ccccc1Cl)(Cn1[nH]cnc1=S)C1(Cl)CC1` (centres undefined), the result in assay [1], in assay [18], in assay [2], in assay [4], in assay [5] and in assay [6] was inactive. In addition, the result in assay [7], in [10], in assay [11], in assay [12], in assay [13] and in assay [15] was inactive. Further, the outcome in assay [16] and in [17] was inactive. Further, the half-maximal activity concentration (AC50) was 20 µM (active) with CD40, CD40 (gene 958) [3]; 24.6 µM (active) in assay [8]; 11.1 µM (active) in assay [9]; 20 µM (active) with CD38, CD38 (gene 952); 20 µM (active) with CD40, CD40 (gene 958) [14]; 14.1 µM (active) with CD69, CD69 (gene 969).

For the origin of these results see PubChem BioAssay (EPA / NIEHS).
